This is an account of results in PubChem BioAssay (EPA / NIEHS).

Holding throughout (settings): mRNA level, 48 h; actives raise or lower the signal
Read-out in test [1]: NAD(P)H dehydrogenase [quinone] 1 (NQO1), NQO1 (gene 1728)
In words: LTEA_HepaRG_NQO1: Life Technologies and Expression Analysis (LTEA) Assay for NAD(P)H dehydrogenase [quinone] 1 (NQO1) using HepaRG (AID 2283526). The essentials:
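Differentiated HepaRG cells, plated 48 h and then switched to serum-free induction medium, were exposed in duplicate for 48 h to 8-point half-log concentrations up to 100 uM in 0.5% DMSO. mRNA measured by qRT-PCR, normalized to ACTB, GAPDH, POLR2A; bidirectional fit versus DMSO.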

Read-out in test [2]: Nuclear factor erythroid 2-related factor 2 (Homo sapiens) (UniProt Q16236)
In words: LTEA_HepaRG_NFE2L2: Life Technologies and Expression Analysis (LTEA) Assay for Nuclear factor erythroid 2-related factor 2 (NFE2L2) Transcription Factor using HepaRG (AID 2283527).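 On outcome: TaqMan qRT-PCR transcript level normalised to ACTB GAPDH and POLR2A housekeeping genes.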 The essentials: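 Differentiated human HepaRG cells in serum-free induction medium were exposed for 48 h to eight concentrations (top 100 uM, half-log dilutions, 0.5% DMSO), in duplicate. NFE2L2 mRNA was quantified by TaqMan qRT-PCR, normalized to ACTB, GAPDH and POLR2A, with bidirectional fitting versus DMSO.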

Read-out in test [3]: succinate dehydrogenase complex iron sulfur subunit B (SDHB), SDHB (gene 6390)
The test can be described thus: LTEA_HepaRG_SDHB: Life Technologies and Expression Analysis (LTEA) Assay for succinate dehydrogenase complex iron sulfur subunit B (SDHB) using HepaRG (AID 2283528). The method in brief: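 HepaRG cells (~100,000/well, plated 48 h) exposed in duplicate for 48 h in serum-free induction medium to 8-point half-log series from 100 uM in 0.5% DMSO; mRNA by qRT-PCR normalised to ACTB, GAPDH, POLR2A; bidirectional fit versus DMSO.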

Read-out in test [4]: Signal transducer and activator of transcription 3 (Homo sapiens) (UniProt P40763)
In words: LTEA_HepaRG_STAT3: Life Technologies and Expression Analysis (LTEA) Assay for Signal transducer and activator of transcription (STAT3) using HepaRG (AID 2283529). The essentials:
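Differentiated human HepaRG cells in serum-free induction medium were exposed in duplicate for 48 h to eight half-log concentrations up to 100 uM in 0.5% DMSO. STAT3 mRNA was quantified by TaqMan qRT-PCR, normalized to ACTB, GAPDH and POLR2A, and fitted bidirectionally against DMSO.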

Read-out in test [5]: solute carrier (SLCO1B1), SLCO1B1 (gene 10599)
In words: LTEA_HepaRG_SLCO1B1: Life Technologies and Expression Analysis (LTEA) Assay for solute carrier (SLCO1B1) using HepaRG (AID 2283530). The essentials: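 Human HepaRG cultures treated for 48 h with an eight-concentration half-log series topping at 100 uM; SLCO1B1 measured by qRT-PCR and fitted bidirectionally relative to DMSO.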

Read-out in test [6]: sulfotransferase 2A1 (SULT2A1), SULT2A1 (gene 6822)
The test can be described thus: LTEA_HepaRG_SULT2A1: Life Technologies and Expression Analysis (LTEA) Assay for sulfotransferase 2A1 (SULT2A1) using HepaRG (AID 2283531). The method in brief: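 Gene-expression endpoint in a human liver cell line: SULT2A1 mRNA change after 48 h chemical treatment, curves fitted in both directions relative to 0.5% DMSO vehicle. Concentrations spanned eight half-log steps from 100 uM.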

Read-out in test [7]: Transforming Growth Factor (TGFA), TGFA (gene 7039)
The test can be described thus: LTEA_HepaRG_TGFA: Life Technologies and Expression Analysis (LTEA) Assay for Transforming Growth Factor (TGFA) using HepaRG (AID 2283532). The method in brief: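 Differentiated human HepaRG cells, plated 48 h then switched to serum-free induction medium, were exposed in duplicate for 48 h to 8-point half-log series from 100 uM in 0.5% DMSO. TGFA mRNA measured by qRT-PCR, normalized to ACTB/GAPDH/POLR2A, bidirectional fit versus DMSO.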

Read-out in test [8]: Transforming Growth Factor (TGFB1), TGFB1 (gene 7040)
The test can be described thus: LTEA_HepaRG_TGFB1: Life Technologies and Expression Analysis (LTEA) Assay for Transforming Growth Factor (TGFB1) Transporter using HepaRG (AID 2283533). The essentials:
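Eight-point concentration-response (max 100 uM, half-log) in HepaRG under serum-free induction conditions, 48 h. TGFB1 mRNA by qRT-PCR, housekeeping-normalized.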

Read-out in a further test: TIMP1, TIMP1 (gene 7076)
The test can be described thus: LTEA_HepaRG_TIMP1: Life Technologies and Expression Analysis (LTEA) Assay for TIMP1 using HepaRG (AID 2283534).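 On outcome: TaqMan qRT-PCR signal normalized to ACTB GAPDH and POLR2A housekeeping genes.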 The method in brief: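 TIMP1 induction or repression in HepaRG cells after 48 h chemical exposure (eight concentrations, highest 100 uM), assessed by normalized qRT-PCR with bidirectional fitting to DMSO controls.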

Read-out in test [9]: Tumor necrosis factor receptor 1 (TNFRSF1A), TNFRSF1A (gene 7132)
In words: LTEA_HepaRG_TNFRSF1A: Life Technologies and Expression Analysis (LTEA) Assay for Tumor necrosis factor receptor 1 (TNFRSF1A) using HepaRG (AID 2283535). The method in brief: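 Assay uses 48 h chemical treatment of differentiated HepaRG monolayers, tested in duplicate at eight concentrations from 100 uM downward in 0.5% DMSO. mRNA is normalized to ACTB, GAPDH and POLR2A, with induction or suppression fitted relative to vehicle.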

The source made the active and inactive calls. How the source made its calls: active means hit-call score of the fitted dose curve at least 0.9, where 1 is the maximum; inactive means score below 0.9.

Sequence of Signal transducer and activator of transcription 3 (Homo sapiens) (P40763 whole entry, looked up): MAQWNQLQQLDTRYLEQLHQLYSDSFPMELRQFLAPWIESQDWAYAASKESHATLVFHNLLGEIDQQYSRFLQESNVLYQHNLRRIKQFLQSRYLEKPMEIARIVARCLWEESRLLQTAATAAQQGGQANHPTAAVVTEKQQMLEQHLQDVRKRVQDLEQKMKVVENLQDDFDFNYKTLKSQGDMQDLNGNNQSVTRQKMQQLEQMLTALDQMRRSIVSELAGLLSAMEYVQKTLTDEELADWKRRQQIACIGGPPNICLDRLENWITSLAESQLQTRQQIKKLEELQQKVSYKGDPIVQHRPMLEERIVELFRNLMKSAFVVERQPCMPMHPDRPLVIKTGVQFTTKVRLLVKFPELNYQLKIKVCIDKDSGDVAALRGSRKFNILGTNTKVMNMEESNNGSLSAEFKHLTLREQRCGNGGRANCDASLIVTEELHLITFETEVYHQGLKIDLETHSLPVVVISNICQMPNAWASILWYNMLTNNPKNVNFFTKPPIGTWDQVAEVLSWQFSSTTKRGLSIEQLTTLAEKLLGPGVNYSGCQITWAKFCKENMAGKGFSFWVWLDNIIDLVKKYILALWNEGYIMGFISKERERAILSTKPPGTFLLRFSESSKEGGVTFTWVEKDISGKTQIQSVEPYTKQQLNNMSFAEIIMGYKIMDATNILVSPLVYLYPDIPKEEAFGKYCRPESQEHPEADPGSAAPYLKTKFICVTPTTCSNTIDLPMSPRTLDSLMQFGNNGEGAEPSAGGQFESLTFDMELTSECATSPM
Sequence of Nuclear factor erythroid 2-related factor 2 (Homo sapiens) (Q16236 whole entry, looked up): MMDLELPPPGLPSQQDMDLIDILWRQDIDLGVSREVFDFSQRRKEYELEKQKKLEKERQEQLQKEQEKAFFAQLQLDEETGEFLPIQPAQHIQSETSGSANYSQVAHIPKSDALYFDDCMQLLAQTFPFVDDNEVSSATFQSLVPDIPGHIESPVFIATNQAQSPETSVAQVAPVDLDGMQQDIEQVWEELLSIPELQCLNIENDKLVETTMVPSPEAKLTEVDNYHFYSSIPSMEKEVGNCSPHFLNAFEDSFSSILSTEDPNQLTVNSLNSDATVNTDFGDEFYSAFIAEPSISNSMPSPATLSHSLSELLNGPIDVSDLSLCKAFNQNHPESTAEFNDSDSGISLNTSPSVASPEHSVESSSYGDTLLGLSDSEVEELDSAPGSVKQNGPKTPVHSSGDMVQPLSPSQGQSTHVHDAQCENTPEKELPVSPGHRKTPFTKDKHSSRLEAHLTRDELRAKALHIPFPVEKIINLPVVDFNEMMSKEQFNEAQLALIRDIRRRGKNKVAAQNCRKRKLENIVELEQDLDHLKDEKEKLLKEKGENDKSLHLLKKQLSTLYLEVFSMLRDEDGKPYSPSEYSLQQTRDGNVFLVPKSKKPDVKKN

For `CCCCCOC(C)=O`, the outcome in [1], in test [2], in test [3], in test [4], in [5] and in test [6] was inactive. Moreover, the outcome was “inactive” in test [7]; “inactive” in test [8]; “inactive” with TIMP1, TIMP1 (gene 7076); “inactive” in test [9].

For `Cn1cc[nH]c1=S`, the call in [1], in test [2], in test [3], in [4], in [5] and in test [6] was inactive. For the same compound, the outcome was “inactive” in test [7]; “inactive” in test [8]; “inactive” with TIMP1, TIMP1 (gene 7076); “inactive” in test [9].

Regarding `OC(Cn1cncn1)(Cn1cncn1)c1ccc(F)cc1F`, the compound was called inactive in test [1], in [2], in test [3], in [4], in test [5] and in test [6]. For the same compound, the outcome in [7] was “inactive”; in test [8], “inactive”; with TIMP1, TIMP1 (gene 7076), “inactive”; in test [9], “inactive”.

Usually AC50 stands for the midpoint of the concentration-response curve, whichever way the signal moves. As to `CCCCC(CC)C(=O)OCCOCCOCCOC(=O)C(CC)CCCC` (stereo not given), the result in test [1], in [2], in test [3], in [4], in test [5] and in test [6] was inactive. Besides, the outcome in test [7] is “inactive”; in test [8] it was “inactive”; with TIMP1, TIMP1 (gene 7076), “inactive”. Moreover, in test [9], the AC50 is 78.2 µM (active).

As to `CC(=O)c1ccccc1`, the call in test [1], in test [2], in test [3], in test [4], in test [5] and in test [6] was inactive. The outcome in test [7] is “inactive”; in [8], “inactive”; with TIMP1, TIMP1 (gene 7076), “inactive”; in test [9], “inactive”.

With `NC(=O)NN=Cc1ccc([N+](=O)[O-])o1`, the results for the concentration at half-maximal activity (AC50) in test [1] and in test [7] were 11.4 µM (active) and 0.196 µM (active), respectively. Further, the result in test [2], in test [3], in [4], in [5], in test [6] and in test [8] was inactive. Besides, the outcome with TIMP1, TIMP1 (gene 7076) was “inactive”; in test [9] it was “inactive”.

With `OCc1ccccc1`, the outcome in test [1], in test [2], in test [3], in [4], in [5] and in test [6] was inactive. Besides, the outcome is “inactive” in test [7]; “inactive” in [8]; “inactive” with TIMP1, TIMP1 (gene 7076); “inactive” in test [9].

With `Nc1ccn([C@@H]2O[C@H](CO)[C@@H](O)[C@@H]2O)c(=O)n1`, the result in test [1], in test [2], in [3], in test [4], in [5] and in [6] was inactive. In addition, the outcome in [7] is “inactive”; in [8], “inactive”; with TIMP1, TIMP1 (gene 7076) it was “inactive”; in test [9] it was “inactive”.

On to `CCOc1ccc2[nH]cc(C(=O)NCc3ccccc3)c(=O)c2n1`, for which the call in test [1], in test [2], in test [3], in [4], in test [5] and in test [6] was inactive. In addition, the outcome in [7] is “inactive”; in [8] it was “inactive”; in the test with TIMP1, TIMP1 (gene 7076), “inactive”; in test [9], “inactive”.

For the compound `CCCCCCCC/C=C\CCCCCCCC(=O)OC[C@@H](O)[C@H]1OC[C@H](O)[C@H]1O`, the result in [1], in [2], in test [3], in [4], in test [5] and in test [6] was inactive. In addition, the outcome in test [7] is “inactive”; in [8] it was “inactive”; with TIMP1, TIMP1 (gene 7076) it was “inactive”; in test [9], “inactive”.

Take `OC(CCl)CCl`: the compound was called inactive in test [1], in test [2], in [3], in test [4], in test [5] and in test [6]. Besides, the outcome in test [7] was “inactive”; in test [8], “inactive”; in the test with TIMP1, TIMP1 (gene 7076) it was “inactive”; in test [9] it was “inactive”.

For the compound `OC[C@H]1O[C@@H]2O[C@H]3[C@H](O)[C@@H](O)[C@@H](O[C@H]4[C@H](O)[C@@H](O)[C@@H](O[C@H]5[C@H](O)[C@@H](O)[C@@H](O[C@H]6[C@H](O)[C@@H](O)[C@@H](O[C@H]7[C@H](O)[C@@H](O)[C@@H](O[C@H]1[C@H](O)[C@H]2O)O[C@@H]7CO)O[C@@H]6CO)O[C@@H]5CO)O[C@@H]4CO)O[C@@H]3CO`, the outcome in [1], in test [2], in test [3], in [4], in [5] and in test [6] was inactive. The outcome is “inactive” in [7]; “inactive” in test [8]; “inactive” in the test with TIMP1, TIMP1 (gene 7076); “inactive” in test [9].

On to `COc1cc(C(C)C)c2c(c1)S(=O)(=O)N(COc1cc(=O)n3cccc(OCCN4CCCCC4)c3n1)C2=O`, for which the outcome in [1], in [3], in test [4], in test [7], in test [8] and in test [9] was inactive. Further, the AC50 in [2] is 22.8 µM (active); in test [5], 21.1 µM (active); in test [6], 23.7 µM (active); with TIMP1, TIMP1 (gene 7076), 19.8 µM (active).

For the compound `OCCNCCO`, the compound was classed as inactive in test [1], in test [2], in test [3], in [4], in test [5] and in test [7]. For the same compound, the outcome in test [8] is “inactive”; with TIMP1, TIMP1 (gene 7076), “inactive”; in test [9], “inactive”. Moreover, the AC50 in [6] is 21.9 µM (active).

For the compound `CCCC(CCC)C(=O)O`, the result in test [1], in [2], in test [3], in test [4], in [5] and in [6] was inactive. For the same compound, the outcome in test [7] was “inactive”; in test [8] it was “inactive”; with TIMP1, TIMP1 (gene 7076), “inactive”; in [9], “inactive”.

On to `NC(N)=O`, for which the outcome in test [1], in [2], in [3], in test [4], in [5] and in test [6] was inactive. Further, the outcome in [7] is “inactive”; in test [8], “inactive”; in the test with TIMP1, TIMP1 (gene 7076) it was “inactive”; in test [9], “inactive”.

As to `COCc1nnc(-c2ccc[n+]([O-])c2)n1-c1c(Cl)c(Cl)cc2[nH]c(=O)c(=O)[nH]c12`, the outcome in test [1], in test [2], in test [3], in test [4], in [5] and in test [6] was inactive. Moreover, the outcome in test [7] was “inactive”; in [8] it was “inactive”; with TIMP1, TIMP1 (gene 7076) it was “inactive”; in test [9], “inactive”.
